Results reported in PubChem BioAssay (Tox21).
Results filed as inconclusive are left out. Where a call stands in place of a potency, no number is given. Activity calls are given as the source filed them. Unless noted, the call rests on the fitted dose curve.

Test: qHTS assay for small molecule agonists of the p53 signaling pathway (AID 651631)
Conditions: HCT-116 p53RE-bla reporter, beta-lactamase FRET ratio, 16 h; series mostly up to 73.3 µM
Summary of the method: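 HCT-116 cells carrying a stable p53 response element–beta-lactamase reporter were plated, rested 5 h at 37 °C, then exposed to compound in DMSO for 16 h at 37 °C; reporter activity was read as FRET substrate fluorescence after 2 h at room temperature.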
Further: nearly all actives have a fitted effect of over 15% in size.

Structure (SMILES) | Potency
CCN(CCO)CCO | inactive
COc1cccc(C=O)c1 | inactive
C=CC1(C)OC(=O)N(c2cc(Cl)cc(Cl)c2)C1=O (stereo not given) | inactive
CNC(=O)NC(O)C(Cl)(Cl)Cl (stereo not given) | inactive
CS(=O)(=O)Cl | inactive
NCC1(CC(=O)O)CCCCC1 | inactive
COc1ccccc1OC | inactive
[P]#[In] | inactive
CCOC(=O)NC(C)(C)Cc1ccc(Cl)cc1 | inactive
O=c1[nH]oc2c1CCNC2 | inactive
N#CN=C1SCCN1Cc1ccc(Cl)nc1 | inactive
CN(CCO)CCO | inactive
COC(=O)c1ccccc1CS(=O)(=O)NC(=O)Nc1nc(OC)cc(OC)n1 | inactive
C[N+]1(C)CCCCC1 | inactive
Cc1ccc(-c2nc3ccc(C)cn3c2CC(=O)N(C)C)cc1 | inactive
CC(=O)OCC1=C(C(=O)O)N2C(=O)[C@@H](N)[C@H]2SC1 | inactive
CCC(C(N)=O)N1CCCC1=O (stereo not given) | inactive
CCOP(=S)(OCC)Oc1ccc(Cl)cc1Cl | inactive
O=[N+]([O-])CCO | inactive
CCc1cc(OC)c(C[C@H](C)N)cc1OC | inactive
COC(=O)c1ccc(CBr)cc1 | inactive

Test: qHTS assay for small molecules that induce genotoxicity in human embryonic kidney cells expressing luciferase-tagged ATAD5 (AID 651632; active means well fitted activation curve with a large enough effect in the repeat runs)
Conditions: HEK293T ATAD5-luciferase induction, 16 h; series mostly up to 83.3 µM
Summary of the method: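 Increased luciferase signal from ATAD5-tagged reporter cells indicates DNA-damage-driven ATAD5 induction. HEK293T cells are treated for 16 hr at 37C before detection with Amplite.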

Structure (SMILES) | outcome
C=CCc1cc(OC)c2c(c1)OCO2 | inactive
CC(C)(C1CCC(O)CC1)C1CCC(O)CC1 (stereo not given) | inactive
COC(=O)[C@@H](N)CCCN/C(N)=N/[N+](=O)[O-] | inactive
CC(C)(O)C(Cl)(Cl)Cl | inactive
CCCC(C)(COC(N)=O)COC(N)=O | inactive
Cc1cc(OC(=O)N(C)C)nn1C(=O)N(C)C | inactive
O=C(Cl)/C=C/C(=O)Cl | inactive
O=C(Cl)C(Cl)(Cl)Cl | inactive
CCOC1Oc2ccc(OS(C)(=O)=O)cc2C1(C)C (stereo not given) | inactive
COc1cc(CCN)cc(OC)c1OC | inactive
O=P(O)(O)c1ccccc1 | inactive
Oc1ccc(Cc2ccc(O)cc2)cc1 | inactive
C=C1CC[C@@]2(O)[C@H]3Cc4ccc(O)c5c4[C@@]2(CCN3CC2CC2)[C@H]1O5 | inactive
CN(C)CCc1c[nH]c2cccc(OP(=O)(O)O)c12 | inactive
CCC1(c2ccccc2)C(=O)N(COC)C(=O)N(COC)C1=O | inactive
CCCCCCCCSC(=O)Oc1cc(Cl)nnc1-c1ccccc1 | inactive
BrCc1ccc(Br)cc1 | inactive
C[C@H](N)C(=O)c1ccccc1 | inactive
CCN[C@@H](C)Cc1cccc(C(F)(F)F)c1 | inactive
